Reference: PubChem BioAssay (NCATS)
Records with an inconclusive call do not appear. A call without a number means that no potency is given here. Unmarked numbers belong to inactive results. Calls of active or inactive are those of the source. Calls follow the shape of the dose curve; as a rule, active = well fitted cell-killing curve with a large enough effect; inconclusive = small, poorly fitted or top-dose-only effect, or effect the other way; inactive = flat fitted curve, though single readings scatter.

Experiments:
Assay in all cases: Primary qHTS to identify gynecologic anti-cancer compounds using libraries of approved drugs and bioactive compounds (AID 1345084); also: nearly all actives have a fitted effect of over 55% in size
[1] = system: C33A; details: Gynecologic cancer cell panel viability, ATPlite luminescence, 48 h; series mostly up to 57.5 µM
Procedure, shortened: (§1)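 Five-concentration response, 48 h; readout is ATP-driven luciferase luminescence.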

[2] = system: CASKI; details: Gynecologic cancer cell panel viability, ATPlite luminescence, 48 h; series mostly up to 57.5 µM
Procedure, shortened: as §1

[3] = system: Es-2; details: Gynecologic cancer cell panel viability, ATPlite luminescence, 48 h; series mostly up to 57.5 µM
Procedure, shortened: as §1

[4] = system: HeLa; details: Gynecologic cancer cell panel viability, ATPlite luminescence, 48 h; series mostly up to 57.5 µM
Procedure, shortened: as §1

[5] = system: Hek293T; details: Gynecologic cancer cell panel viability, ATPlite luminescence, 48 h, control line for the selectivity index; series mostly up to 57.5 µM
Procedure, shortened: as §1

[6] = system: JEG-3; details: Gynecologic cancer cell panel viability, ATPlite luminescence, 48 h; series mostly up to 57.5 µM
Procedure, shortened: as §1

[7] = system: OV90; details: Gynecologic cancer cell panel viability, ATPlite luminescence, 48 h; series mostly up to 57.5 µM
Procedure, shortened: as §1

[8] = system: PA-1; details: Gynecologic cancer cell panel viability, ATPlite luminescence, 48 h; series mostly up to 57.5 µM
Procedure, shortened: as §1
Potency is read from the fitted curve at half-maximal effect.

CC(C)C[C@@H](C(=O)N[C@@H](Cc1ccc(OCc2ccccc2)cc1)C(=O)NC(C)(C)C)N(C)Cc1ccc(C(C)(C)C)cc1
Potency [1]: inactive | Potency [2]: inactive | Potency [3]: inactive | Potency [4]: inactive | Potency [5]: inactive | Potency [6]: inactive | Potency [7]: inactive | Potency [8]: inactive

COc1ccc(C(=O)Nc2c(Cl)cncc2Cl)cc1OC1CCCC1
Potency [1]: inactive | Potency [2]: inactive | Potency [3]: inactive | Potency [4]: inactive | Potency [5]: inactive | Potency [6]: inactive | Potency [7]: inactive | Potency [8]: inactive

COc1ccc([C@H](Cc2ccncc2)c2ccccc2)cc1OC1CCCC1
Potency [1]: inactive | Potency [2]: inactive | Potency [3]: inactive | Potency [4]: inactive | Potency [5]: inactive | Potency [6]: inactive | Potency [7]: inactive | Potency [8]: inactive

NCC(CNc1nc(Nc2cccc(NC(=O)N3CCCC3)c2)ncc1I)C(=O)c1cccs1 (stereo not given)
Potency [1]: inactive | Potency [2]: inactive | Potency [3]: inactive | Potency [4]: inactive | Potency [5]: inactive | Potency [6]: inactive | Potency [7]: inactive | Potency [8]: inactive

Cc1nc(Nc2ccc(F)cc2)nc(N2CCc3ccccc3C2C)c1C (stereo not given)
Potency [1]: inactive | Potency [2]: inactive | Potency [3]: inactive | Potency [4]: inactive | Potency [5]: inactive | Potency [6]: inactive | Potency [7]: inactive | Potency [8]: inactive

C[C@@H](O[C@H]1OCCN(Cc2nn(P(=O)(O)O)c(=O)[nH]2)[C@H]1c1ccc(F)cc1)c1cc(C(F)(F)F)cc(C(F)(F)F)c1
Potency [1]: inactive | Potency [2]: inactive | Potency [3]: inactive | Potency [4]: inactive | Potency [5]: inactive | Potency [6]: inactive | Potency [7]: inactive | Potency [8]: inactive

C[C@@H]1CC[C@@]23CC[C@]4(C)[C@@](C=CC5[C@@]6(C)CC[C@H](O)C(C)(C)C6CC[C@]54C)(OC2=O)C3[C@H]1C (stereo not given in full)
Potency [1]: inactive | Potency [2]: inactive | Potency [3]: inactive | Potency [4]: inactive | Potency [5]: inactive | Potency [6]: inactive | Potency [7]: inactive | Potency [8]: inactive

O=C1NC(=O)C(c2cnc3ccccn23)=C1c1cn2c3c(cc(F)cc13)CN(C(=O)N1CCCCC1)CC2
Potency [1]: inactive | Potency [2]: inactive | Potency [3]: inactive | Potency [4]: inactive | Potency [5]: inactive | Potency [6]: inactive | Potency [7]: inactive | Potency [8]: 17.8 µM (active)

Cc1ccc(-c2ncccn2)c(C(=O)N2C[C@H](COc3ccc(F)cn3)CC[C@H]2C)c1
Potency [1]: inactive | Potency [2]: inactive | Potency [3]: inactive | Potency [4]: inactive | Potency [5]: inactive | Potency [6]: inactive | Potency [7]: inactive | Potency [8]: inactive

O=C(Nc1cnc(Cl)nc1)c1ccc(F)c(F)c1
Potency [1]: inactive | Potency [2]: inactive | Potency [3]: inactive | Potency [4]: inactive | Potency [5]: inactive | Potency [6]: inactive | Potency [7]: inactive | Potency [8]: inactive

O=C(NCCCN1CCC2(CC1)OCc1ccccc12)[C@H]1CCCN1Cc1ccccc1
Potency [1]: inactive | Potency [2]: inactive | Potency [3]: inactive | Potency [4]: inactive | Potency [5]: inactive | Potency [6]: inactive | Potency [7]: inactive | Potency [8]: inactive

COc1cc(C#N)ccc1S(=O)(=O)Nc1ccc2c(c1)cc(C)c(=O)n2C
Potency [1]: inactive | Potency [2]: inactive | Potency [3]: inactive | Potency [4]: inactive | Potency [5]: inactive | Potency [6]: inactive | Potency [7]: inactive | Potency [8]: inactive

c1cc(NCCc2c[nH]c3ccccc23)cc(Nc2ccncc2)c1
Potency [1]: inactive | Potency [2]: inactive | Potency [3]: inactive | Potency [4]: inactive | Potency [5]: inactive | Potency [6]: inactive | Potency [7]: inactive | Potency [8]: inactive

C#CCCCn1cc(-c2cccc3c2N[C@H](C)CC(=O)N3)cn1
Potency [1]: inactive | Potency [2]: inactive | Potency [3]: inactive | Potency [4]: 0.891 µM (active) | Potency [5]: inactive | Potency [6]: inactive | Potency [7]: inactive | Potency [8]: 7.08 µM (active)

CC1(C)Oc2ncnc(N)c2N=C1c1ccc(C23CCC(CC(=O)O)(CC2)CC3)cc1
Potency [1]: inactive | Potency [2]: inactive | Potency [3]: inactive | Potency [4]: inactive | Potency [5]: inactive | Potency [6]: inactive | Potency [7]: inactive | Potency [8]: inactive

O=C(NCc1ccccc1)c1ccc2c(=O)n(-c3cccc(C(F)(F)F)c3)c(=S)[nH]c2c1
Potency [1]: inactive | Potency [2]: inactive | Potency [3]: inactive | Potency [4]: inactive | Potency [5]: inactive | Potency [6]: inactive | Potency [7]: inactive | Potency [8]: inactive

CC1(C)C2CCC(CO[C@@H]3O[C@H](CO[C@@H]4OC[C@](O)(CO)[C@H]4O)[C@@H](O)[C@H](O)[C@H]3O)C1C2 (stereo not given in full)
Potency [1]: inactive | Potency [2]: inactive | Potency [3]: inactive | Potency [4]: inactive | Potency [5]: inactive | Potency [6]: inactive | Potency [7]: inactive | Potency [8]: inactive

C=C1/C(=C/C=C2\CCC[C@]3(C)[C@@H]([C@H](C)/C=C/[C@H](O)C4CC4)CC[C@@H]23)C[C@@H](O)C[C@@H]1O
Potency [1]: inactive | Potency [2]: inactive | Potency [3]: inactive | Potency [4]: inactive | Potency [5]: inactive | Potency [6]: inactive | Potency [7]: inactive | Potency [8]: inactive

COc1ccc(OC)c(-c2ccc(NC(=O)c3ccncc3F)cc2)c1
Potency [1]: inactive | Potency [2]: inactive | Potency [3]: inactive | Potency [4]: inactive | Potency [5]: inactive | Potency [6]: inactive | Potency [7]: inactive | Potency [8]: inactive

CN[C@@H]1[C@H](O[C@H]2[C@H](O[C@@H]3[C@@H](O)[C@H](O)[C@@H](N=C(N)N)[C@H](O)[C@H]3N=C(N)N)O[C@@H](C)[C@]2(O)CO)O[C@@H](CO)[C@H](O)[C@H]1O
Potency [1]: inactive | Potency [2]: inactive | Potency [3]: inactive | Potency [4]: inactive | Potency [5]: inactive | Potency [6]: inactive | Potency [7]: inactive | Potency [8]: inactive

CC(=O)O[C@H]1CC[C@]2(C)[C@H]3CC[C@]4(C)Oc5oc(C)cc(=O)c5C[C@H]4[C@]3(C)CC[C@H]2C1(C)C
Potency [1]: inactive | Potency [2]: inactive | Potency [3]: inactive | Potency [4]: inactive | Potency [5]: inactive | Potency [6]: inactive | Potency [7]: inactive | Potency [8]: inactive

O=C(NCc1nc2ccccc2c(=O)n1-c1ccc(F)cc1)Nc1ccc(Cl)c(C(F)(F)F)c1
Potency [1]: inactive | Potency [2]: inactive | Potency [3]: inactive | Potency [4]: inactive | Potency [5]: inactive | Potency [6]: inactive | Potency [7]: inactive | Potency [8]: inactive

C=C(C)[C@@H]1CC[C@]2(C(=O)O)CC[C@]3(C(=O)O)[C@H](CCC4[C@@]5(C)CCC(=O)C(C)(C)C5CC[C@]43C)C12 (stereo not given in full)
Potency [1]: inactive | Potency [2]: inactive | Potency [3]: inactive | Potency [4]: inactive | Potency [5]: inactive | Potency [6]: inactive | Potency [7]: inactive | Potency [8]: inactive

CC(=O)OC1C(=O)C2C3OCC4=C3[C@@](C)(CC[C@@H]4O)CC[C@]2(C)[C@H]1C(C)C (stereo not given in full)
Potency [1]: inactive | Potency [2]: inactive | Potency [3]: inactive | Potency [4]: inactive | Potency [5]: inactive | Potency [6]: inactive | Potency [7]: inactive | Potency [8]: inactive

COc1cc(O)cc(/C=C/c2cccc(O)c2)c1
Potency [1]: inactive | Potency [2]: inactive | Potency [3]: inactive | Potency [4]: inactive | Potency [5]: inactive | Potency [6]: inactive | Potency [7]: inactive | Potency [8]: inactive

COC(=O)c1ccc(N2CCN(C)CC2)c(NC(=O)c2cccc(OC)c2)c1
Potency [1]: inactive | Potency [2]: inactive | Potency [3]: inactive | Potency [4]: inactive | Potency [5]: inactive | Potency [6]: inactive | Potency [7]: inactive | Potency [8]: inactive

CC(=O)N[C@H]1[C@H](O[C@H]2CC[C@@]3(C)C(CC[C@]4(C)C3CC=C3C5CC(C)(C)CC[C@]5(C(=O)O)C(O)C[C@]34C)C2(C)C)O[C@H](CO[C@@H]2O[C@H](C)[C@H](O)[C@H](O)[C@H]2O[C@@H]2OC[C@@H](O)[C@H](O)[C@H]2O)[C@@H](O)[C@@H]1O (stereo not given in full)
activity change, negative = cytotoxicity [1]: 3.31% [at 11.6 µM] | activity change, negative = cytotoxicity [2]: 25.2% [at 11.6 µM] | activity change, negative = cytotoxicity [3]: 3.97% [at 11.6 µM] | activity change, negative = cytotoxicity [4]: 4.55% [at 11.6 µM] | activity change, negative = cytotoxicity [5]: -2.18% [at 11.6 µM] | activity change, negative = cytotoxicity [6]: -18.9% [at 11.6 µM] | activity change, negative = cytotoxicity [7]: 7.05% [at 11.6 µM] | activity change, negative = cytotoxicity [8]: 4.44% [at 11.6 µM]

COCCCNC(=O)c1ccc(Cn2c(=O)c3ccccc3n(Cc3ccc(C(C)C)cc3)c2=O)cc1
Potency [1]: inactive | Potency [2]: inactive | Potency [3]: inactive | Potency [4]: inactive | Potency [5]: inactive | Potency [6]: inactive | Potency [7]: inactive | Potency [8]: inactive

CCCC(=O)C1(c2ccccc2)CCN(C(=O)[C@@H](Cc2ccc(OC)cc2)NC(=O)[C@@H](N)Cc2cncn2C)CC1
Potency [1]: inactive | Potency [2]: inactive | Potency [3]: inactive | Potency [4]: inactive | Potency [5]: inactive | Potency [6]: inactive | Potency [7]: inactive | Potency [8]: inactive

CC(=O)OC1CC(C)C2(CCC3(CC(=O)OC3O)O2)C2(C)CCCC(C)(C)C12 (stereo not given)
Potency [1]: inactive | Potency [2]: inactive | Potency [3]: inactive | Potency [4]: inactive | Potency [5]: inactive | Potency [6]: inactive | Potency [7]: inactive | Potency [8]: inactive

CCNC1(C(N)=O)CCN(c2ncnc3c2nc(-c2ccccc2Cl)n3-c2ccc(Cl)cc2)CC1
Potency [1]: inactive | Potency [2]: inactive | Potency [3]: inactive | Potency [4]: inactive | Potency [5]: inactive | Potency [7]: inactive | Potency [8]: inactive

O=C(Nc1ccc(-c2ccc(Cl)c(Cl)c2)cc1)C1=C(O)c2ccccc2S(=O)(=O)N1
Potency [1]: inactive | Potency [2]: inactive | Potency [3]: inactive | Potency [4]: inactive | Potency [6]: inactive | Potency [7]: inactive

O=S(=O)(Cc1ccccc1)Nc1ccc(-c2ccc3c(cnn3-c3ccc(F)cc3)c2)c(C(F)(F)F)c1
Potency [1]: inactive | Potency [2]: inactive | Potency [3]: inactive | Potency [4]: inactive | Potency [5]: inactive | Potency [6]: inactive | Potency [7]: inactive | Potency [8]: inactive

N#Cc1ccc(-c2ccc(S(=O)(=O)Nc3cccc(N)n3)cc2)cc1
Potency [1]: inactive | Potency [2]: inactive | Potency [3]: inactive | Potency [4]: inactive | Potency [6]: inactive | Potency [7]: inactive | Potency [8]: inactive

COc1cc2c(cc1OC)CN(C(=O)/C=C/c1c(-c3ccccc3)n(C)c3ncccc13)CC2
Potency [1]: inactive | Potency [2]: inactive | Potency [3]: inactive | Potency [4]: inactive | Potency [6]: inactive | Potency [7]: inactive | Potency [8]: inactive
